# Data: PubChem BioAssay (Tox21)
# Inconclusive results are not listed. Where a call stands in place of a potency, no number is given. Active and inactive are the calls of the source. The call rests on the fitted dose curve; in most records, active means well fitted curve in the direction sought with a large enough effect in the repeat runs; inconclusive means weak or mixed curves; inactive means no such curve, though single readings can be large; an effect the other way counts as inactive or inconclusive.
# Assays:
# [1] = A CellTox Green Cytotoxicity Assay to monitor cytotoxicity in HEK293 cells - 32 hour (AID 1224881); further: nearly all actives have a fitted effect of over 40% in size
# How it was run: (§1)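 HEK293 cells premixed with CellTox Green dye were seeded at 600 cells/well and left 5 h at 37 C/5% CO2 before pin transfer of 23 nL compound in DMSO. Fluorescence from dye bound to dead-cell DNA was read during 40 h treatment.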
# [2] = A CellTox Green Cytotoxicity Assay to monitor cytotoxicity in HepG2 cells - 0 hour (AID 1224882); further: nearly all actives have a fitted effect of over 35% in size
# How it was run: (§2)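 HepG2 cells were seeded together with the CellTox Green dye at 600 cells/well, left 5 h at 37 C/5% CO2, then given compounds in DMSO. Fluorescence from dye bound to dead-cell DNA was read repeatedly over 40 h of treatment at 37 C.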
# [3] = A CellTox Green Cytotoxicity Assay to monitor cytotoxicity in HepG2 cells - 32 hour (AID 1224883); further: nearly all actives have a fitted effect of over 50% in size
# How it was run: as §2
# [4] = A CellTox Green Cytotoxicity Assay to monitor cytotoxicity in HEK293 cells - 8 hour (AID 1224884); further: nearly all actives have a fitted effect of over 35% in size
# How it was run: as §1
# [5] = qHTS RealTime-Glo MT Cell Viability Assay in HEK293 cells - 24 hour (AID 1224886); further: nearly all actives have a fitted effect of over 50% in size; further: potency means the concentration at half of the fitted maximal effect
# How it was run: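 Luminescence generated by NanoLuc from substrate produced by living HEK293 cells served as the viability signal. Each value reflects the reading at its stated time point during continuous 40 h compound exposure at 37 C.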
# [6] = qHTS RealTime-Glo MT Cell Viability Assay in HEK293 cells - 8 hour (AID 1224887); further: nearly all actives have a fitted effect of over 50% in size; further: potency means the concentration at half of the fitted maximal effect
# How it was run: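 HEK293 cells mixed with RealTime-Glo reagents (NanoLuc plus cell-permeant prosubstrate) at 600 cells/well, preincubated 5 h at 37 C/5% CO2, then given 23 nL compound in DMSO. Nonlytic luminescence from viable cells was read at 0, 8, 16, 24, 32 and 40 h.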
# [7] = A CellTox Green Cytotoxicity Assay to monitor cytotoxicity in HEK293 cells - 16 hour (AID 1224888); further: nearly all actives have a fitted effect of over 35% in size
# How it was run: as §1
# [8] = qHTS RealTime-Glo MT Cell Viability Assay in HepG2 cells - 0 hour (AID 1224889); further: nearly all actives have a fitted effect of over 50% in size
# How it was run: (§3)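 Tox21 10K library screened in qHTS format on HepG2 cells carrying RealTime-Glo reagents. Compounds were added after a 5 h preincubation, and the luminescent signal from continuous culture was measured repeatedly during 40 h treatment.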
# [9] = A CellTox Green Cytotoxicity Assay to monitor cytotoxicity in HepG2 cells - 8 hour (AID 1224890); further: nearly all actives have a fitted effect of over 45% in size
# How it was run: as §2
# [10] = qHTS RealTime-Glo MT Cell Viability Assay in HepG2 cells - 16 hour (AID 1224885); further: nearly all actives have a fitted effect of over 50% in size
# How it was run: as §3
SMILES,Potency [1],outcome [2],Potency [3],Potency [4],Potency [5],Potency [6],Potency [7],Potency [8],Potency [9],Potency [10]
CC(=O)CC(c1ccc(Cl)cc1)c1c(O)c2ccccc2oc1=O (stereo unspecified),inactive,inactive,inactive,inactive,inactive,inactive,inactive,inactive,inactive,–
CC1=C(C(=O)Nc2ccccc2)S(=O)(=O)CCO1,inactive,inactive,inactive,inactive,–,inactive,inactive,inactive,inactive,inactive
O=P(O)(Oc1ccccc1)Oc1ccccc1,inactive,inactive,inactive,inactive,–,inactive,inactive,inactive,inactive,inactive
CNC(=O)Oc1ccccc1C1OCCO1,inactive,inactive,inactive,inactive,inactive,inactive,inactive,inactive,inactive,–
CCS(=O)(=O)CCSP(=O)(OC)OC,inactive,inactive,inactive,inactive,inactive,inactive,inactive,–,inactive,–
Nc1cc(Cl)ccc1O,inactive,inactive,inactive,inactive,inactive,–,inactive,inactive,inactive,inactive
CC(COc1ccc(Oc2ccccc2)cc1)Oc1ccccn1 (stereo unspecified),inactive,inactive,inactive,inactive,–,–,inactive,inactive,inactive,inactive
CCCSP(=S)(OCC)Oc1ccc(Cl)cc1Cl (stereo unspecified),inactive,inactive,inactive,inactive,inactive,inactive,inactive,inactive,inactive,–
CCCSP(=O)(OCC)Oc1ccc(Br)cc1Cl (stereo unspecified),inactive,inactive,inactive,inactive,inactive,inactive,inactive,inactive,inactive,–
Nc1n[nH]c(N)n1,inactive,inactive,inactive,inactive,–,inactive,inactive,inactive,inactive,inactive
CCC(Cl)[N+](=O)[O-] (stereo unspecified),inactive,inactive,inactive,inactive,inactive,inactive,inactive,inactive,inactive,–
C=CC1CC=CCC1 (stereo unspecified),inactive,inactive,inactive,inactive,inactive,inactive,inactive,inactive,inactive,–
CS(=O)(=O)c1cc(C(F)(F)F)ccc1C(=O)c1cnoc1C1CC1,inactive,inactive,inactive,inactive,inactive,inactive,inactive,–,inactive,–
N#CCCC#N,inactive,inactive,inactive,inactive,inactive,inactive,inactive,inactive,inactive,–
Nc1cc2c3c(c1)C(c1ccccc1)=N[C@@H](NC(=O)c1cccnc1)C(=O)N3CC2,inactive,inactive,inactive,inactive,inactive,inactive,inactive,inactive,inactive,–
C(CCOCC1CO1)COCC1CO1 (stereo unspecified),inactive,inactive,inactive,inactive,inactive,inactive,inactive,inactive,inactive,–
CCN(CC)C(=O)[C@@H]1C=C2c3cccc4[nH]cc(c34)C[C@H]2N(C)C1,inactive,inactive,inactive,inactive,–,inactive,inactive,inactive,inactive,inactive
c1coc(-c2nc3ccccc3[nH]2)c1,inactive,inactive,inactive,inactive,–,–,inactive,–,inactive,inactive
CN/C(=N\[N+](=O)[O-])NCC1CCOC1 (stereo unspecified),inactive,inactive,inactive,inactive,inactive,inactive,inactive,inactive,inactive,–
CCOC(=O)C1(c2ccccc2)CCN(CCc2ccc(N)cc2)CC1,inactive,inactive,inactive,inactive,inactive,inactive,inactive,inactive,inactive,–
O=C(CCCN1CCC(n2c(=O)[nH]c3ccccc32)CC1)c1ccc(F)cc1,inactive,inactive,inactive,inactive,–,–,inactive,inactive,inactive,inactive
C=C(C)CN(CC)c1c([N+](=O)[O-])cc(C(F)(F)F)cc1[N+](=O)[O-],inactive,inactive,inactive,inactive,inactive,–,inactive,inactive,inactive,inactive
Cc1cc(C)c(C(=O)P(=O)(C(=O)c2c(C)cc(C)cc2C)c2ccccc2)c(C)c1,inactive,inactive,inactive,inactive,inactive,inactive,inactive,inactive,inactive,–
CCC(C)(C)c1cc(-n2nc3ccccc3n2)c(O)c(C(C)(C)CC)c1,inactive,inactive,inactive,inactive,24.9 µM (active),–,inactive,inactive,inactive,inactive
ClC(Cl)Br,inactive,inactive,inactive,inactive,inactive,inactive,inactive,inactive,inactive,–

SMILES,Potency [1],outcome [2],Potency [3],Potency [4],Potency [5],Potency [6],Potency [7],Potency [8],Potency [9],Potency [10]
O=C(Nc1ccccc1)N(Cc1ccc(Cl)cc1)C1CCCC1,inactive,inactive,inactive,inactive,21.9 µM (active),24.5 µM (active),inactive,inactive,inactive,–
Cc1ncsc1CCCl,inactive,inactive,inactive,inactive,inactive,inactive,inactive,–,inactive,–
ClCCOCOCCCl,inactive,inactive,inactive,inactive,inactive,inactive,inactive,inactive,inactive,–
Cc1coc2c1CCC(C)C2 (stereo unspecified),inactive,inactive,inactive,inactive,inactive,inactive,inactive,inactive,inactive,–
COC(C)(C)C,inactive,inactive,inactive,inactive,inactive,inactive,inactive,inactive,inactive,–
O=C1OC(=O)C2C1C1(Cl)C(Cl)=C(Cl)C2(Cl)C1(Cl)Cl (stereo unspecified),inactive,inactive,–,inactive,inactive,inactive,inactive,inactive,inactive,inactive
CNNC,inactive,inactive,–,inactive,inactive,inactive,inactive,inactive,inactive,inactive
CCNc1nc(NC(C)C)nc(OC)n1,inactive,inactive,–,inactive,inactive,inactive,inactive,–,inactive,inactive
COC(=O)C1=CCCN(C)C1,inactive,inactive,–,inactive,inactive,inactive,inactive,inactive,inactive,inactive
Fc1cc(Br)ccc1CBr,inactive,inactive,–,inactive,inactive,inactive,inactive,inactive,inactive,inactive
CC(=O)C(Cl)Cl,inactive,inactive,–,inactive,inactive,inactive,inactive,–,inactive,inactive
CNCC(=O)c1ccc(O)c(O)c1,inactive,inactive,–,inactive,inactive,inactive,inactive,inactive,inactive,inactive
CCOC(=O)N(C)C(=O)CSP(=S)(OCC)OCC,inactive,inactive,inactive,–,inactive,inactive,inactive,–,inactive,inactive
COc1ccc2c(c1OC)CN1CCc3cc4c(cc3C1C2)OCO4 (stereo unspecified),inactive,inactive,inactive,inactive,–,inactive,inactive,inactive,inactive,–
CCOP(=S)(OCC)Oc1cc(-c2ccccc2)on1,inactive,inactive,inactive,inactive,inactive,–,inactive,inactive,inactive,–
ClCC(Cl)Cl,inactive,inactive,inactive,–,inactive,inactive,inactive,–,inactive,inactive
COc1cc(OC)nc(Oc2cccc(Oc3nc(OC)cc(OC)n3)c2C(=O)O)n1,inactive,inactive,–,inactive,inactive,inactive,inactive,inactive,inactive,inactive
N#Cc1ccncc1,inactive,inactive,–,inactive,inactive,inactive,inactive,inactive,inactive,inactive
Cc1ncc2n1-c1ccc(Cl)cc1C(c1ccccc1F)=NC2,inactive,inactive,inactive,–,–,inactive,inactive,inactive,inactive,inactive
COC(=O)c1ccccc1S(=O)(=O)NC(=O)Nc1nc(C)cc(C)n1,inactive,inactive,–,inactive,inactive,inactive,inactive,inactive,inactive,inactive
CN1C[C@@H](NS(=O)(=O)N(C)C)C[C@@H]2c3cccc4c3c(cn4C)C[C@H]21,inactive,inactive,–,inactive,inactive,inactive,inactive,inactive,inactive,inactive
Cc1nc(N)nc(N)n1,inactive,inactive,–,inactive,inactive,inactive,inactive,inactive,inactive,inactive
O=c1oc2ccccc2c(O)c1C1CCCc2ccccc21 (stereo unspecified),inactive,inactive,–,inactive,inactive,inactive,inactive,inactive,inactive,inactive
C[C@H]1CCC[C@H](O)CCCCCc2cc(O)cc(O)c2C(=O)O1,inactive,inactive,–,inactive,34.9 µM (active),27.7 µM (active),inactive,inactive,inactive,inactive
CCCSC(=O)Cl,inactive,inactive,–,inactive,inactive,inactive,inactive,inactive,inactive,inactive
